High-throughput results from PubChem BioAssay.
IL1B secr inh: blocks inflammasome-driven IL-1 beta release | 360,000 tested, 4.7% active | AID 743279 | THP-1 LPS/ATP IL-1B secretion, AlphaLISA, 16 h; active compounds read low | activity change, % at 57.5 µM; in the data active = activity change below about -50%; inconclusive = mostly about -30% to -49%
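THP-1 cells pretreated 1 hr with compounds (up to 57.5 uM final), then stimulated with LPS (250 ng/mL final) plus ATP (1.25 mM final); secreted IL-1B measured by AlphaLISA after 16 hr, decreased signal indicating inhibition.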
DT40 TDP1 CPT: DT40-hTDP1 cell growth loss with CPT. chicken DT40 Tdp1-/-;hTDP1 cells + 20 nM CPT, ATP luminescence, 48 h. Potency, µM (series often up to 46.2 µM), for inactives: top-dose activity change, negative = growth inhibition, usual class: inhibitors. 420,000 tested, 12% active; also: potency is read from the fitted curve at half-maximal effect; nearly all actives have a fitted effect of over 55% in size
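Chicken DT40 Tdp1-/- cells stably complemented with human TDP1 were seeded at 400 cells/well in medium containing 20 nM camptothecin, exposed to pin-transferred compounds, and grown at 37 °C for at least 48 hr. Viability was read as ATP luminescence.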
HT1080-NT tox: kills 2HG-producing HT-1080-NT fibrosarcoma cells; Potency, µM (top dose mostly 46.1 µM), inactives show at the top dose activity, negative = less viability, hits mostly cytotoxic; HT-1080-NT fibrosarcoma viability, CellTiter-Glo ATP luminescence, 48 h; 360,000 tested, 1.6% active; AID 686970;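 also: NT is the 2HG producing partner of a matched IDH1 knockdown line; potency is read from the fitted curve at half-maximal effect; 0% = DMSO-treated cells and -100% = media-only wells without cells; nearly all actives have a fitted effect of over 55% in size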
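750 cells/well, RPMI + 5% FBS; 2 h settle, compound pin-transfer, 48 h at 37 degrees C. CellTiter-Glo 10 min RT, luminescence. Normalized to DMSO and media-only wells.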
TDP1 cell noCPT: qHTS for Inhibitors of human tyrosyl-DNA phosphodiesterase 1 (TDP1): qHTS in cells in absence of CPT; 420,000 tested, 15% active; Potency, µM (top dose mostly 46.2 µM), inactives show at the top dose activity change, negative = growth inhibition, usual class: inhibitors; DT40 Tdp1-/- hTDP1 cells, no CPT, ATP luminescence, 48 h; also: potency is read from the fitted curve at half-maximal effect; nearly all actives have a fitted effect of over 55% in size
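Stably hTDP1-transfected Tdp1-null chicken DT40 cells were treated with library compounds minus camptothecin and grown for at least 48 hr at 37 °C, after which cellular ATP was quantified by luminescence.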
HT1080 IDH1KD tx: kills HT-1080 cells with IDH1 knockdown. Potency, µM (series often up to 46.1 µM), for the others: at the highest dose activity, negative = toxicity, hits mostly cytotoxic. AID 686971. HT-1080 IDH1 knockdown viability, ATP luminescence, 48 h. 360,000 tested, 2% active;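 also: potency is read from the fitted curve at half-maximal effect; 0% = DMSO wells and -100% = cell-free medium wells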
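In this qHTS, HT-1080 cells depleted of IDH1 are exposed for 48 h at 37 °C to compound titrations. Toxicity is scored from CellTiter-Glo luminescence, with DMSO as full viability and medium alone as none.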
The depositor's hits bear a star; ? = inconclusive; . = not tested or not shown; [ ] = remark or other dose. Compounds with a hit are over-represented: about 19% of the library has one in this group of screens. Unless noted, calls follow the shape of the dose curve; as a rule, active = well fitted curve in the direction sought with a large enough effect; inconclusive = small, poorly fitted or top-dose-only effect, or another doubt; inactive = no such curve, though single readings can be large; an effect the other way counts as inactive or inconclusive. Unless noted, % is scaled to controls: 0 for no effect and ±100 for the full control effect.

SMILES	IL1B secr inh	DT40 TDP1 CPT	HT1080-NT tox	TDP1 cell noCPT	HT1080 IDH1KD tx
COc1cccc(-n2c(SCC(=O)Nc3ccc4c(c3)CCC4)nc3ccccc3c2=O)c1	1	?	-9%	9.2µM*	-14%
CCOC(=O)C1CCCN(c2nc3ccccc3nc2C(C#N)C(=O)NCc2ccccc2)C1 (configuration not stated)	-5	?	2%	9.2µM*	-1%
CCCOc1cccc(C(=O)Nc2cc(NC(=O)c3ccco3)ccc2OC)c1	-10	?	9%	?	1%
Cc1cccc(N2CCN(c3ccc(NC(=O)c4ccccc4)cc3C(=O)O)CC2C)c1 (configuration not stated)	.	-8%	.	-8%	.
Clc1cccc(Nc2ncnc3ccc(Br)cc23)c1	-58*	26µM*	7.9µM*	?	?
COc1ccc(NC(=O)CC(NCc2ccccn2)C(=O)O)cc1 (configuration not stated)	15	19%	12%	0%	17%
CCn1c(COc2ccc3c(c2)OCO3)nnc1SCC(=O)c1ccc(Cl)cc1	-20	?	-6%	-14%	-5%
COc1cccc(-n2c(SCC(=O)Nc3cc(C)ccc3C)nc3c(oc4ccccc43)c2=O)c1	.	?	.	13µM*	.
Cc1ccc(N(CC(=O)NCCSCc2ccco2)S(=O)(=O)c2ccc(F)cc2)cc1	-23	26µM*	-5%	23µM*	-3%
NC(=O)c1ccc(NC(=O)CSC2=Nc3ccccc3C3CC=NN23)cc1 (configuration not stated)	12	9.2µM*	-26%	21µM*	?
Cc1ccc(OC(C)C(=O)N2CCN(CCc3ccccn3)CC2)cc1C (configuration not stated)	.	-6%	.	-18%	.
Cc1cc2c(c(C)nn2-c2ccccc2)c(=O)o1	10	-3%	5%	-15%	0%
COc1cc(-c2cnc3ccccc3c2)cc2c1OCCN(C(=O)CCn1nc(C)cc1C)C2	.	3%[9.04 µM]	.	-25%	.
c1cc2c(cc1C1=Nn3c(nnc3C3CCCCC3)SC1)OCO2	0	18µM*	0%	13µM*	-14%
Nn1c(SCc2ccccc2)nc2c(cnn2-c2ccccc2)c1=O	?	?	0%	-18%	-7%
COc1ccc(C(C)=NNS(=O)(=O)c2ccc(C)cc2)cc1OC	?	-20%	-5%	?	10%
CCN(c1ccccc1)S(=O)(=O)c1ccc(C(=O)Nc2nnc(-c3ccco3)o2)cc1	14	?	?	18µM*	?
Clc1ccc(Nc2ncnc3ccc(Br)cc23)cc1	-9	10µM*	?	15µM*	?
COc1ccc(CNC(=O)Oc2ccccc2)cc1Cl	10	?	-28%	12µM*	-24%
COc1ccc(CNC(=O)c2ccc(Cn3nc(C)cc3C)o2)cc1	-25	-21%	11%	11%	4%
COc1ccccc1CNC(=O)CCSCc1cccc(Cl)c1	-72*	3%	1%	-12%	5%
COc1ccc(CC(=O)OCC(=O)Nc2ccc(F)cc2)cc1	5	-14%	15%	-6%	?
